Experimental data: PubChem BioAssay AID431 (Sanford-Burnham Center for Chemical Genomics, 2006)
The whole screen tested about 63,000 compounds, of which about 1,100 (1.7%) were called active. The sample holds actives, similar compounds and a random draw of the others, so the mix is not that of the screen. Entries with a potency or affinity are not part of this list. Unmarked numbers belong to inactive results.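 The calls were made as follows: active = compounds whose percent cytotoxicity in the single-dose primary screen, scaled between solvent and toxic-drug controls, exceeds 50; inactive = the rest.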

Assay: cytotoxicity in KRAS-transformed pancreatic duct cells, primary screen, cell-based, fluorescence, HTS (AID 431);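 also: 0% = DMSO solvent wells and 100% = doxorubicin-treated wells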
Settings: HPDE-C7K KRASV12 cells, Alamar Blue viability, 48 h; at 10 µM; active compounds read high

Question: Which cytotoxicity does the source give for CCCn1c(NC(=O)c2ccc(Cl)c(S(=O)(=O)N3CCCC3)c2)nc2ccccc21 here?
Answer: 37.6%

Question: With N#CCCS(=O)(=O)c1nnnn1-c1ccccc1 as the compound, how does the cytotoxicity read?
Answer: 67.8% (active)

Question: Which cytotoxicity does the source give for Cc1nc2sc(C(c3cccc(F)c3)N3CCC(O)CC3)c(O)n2n1 (stereo not given) here?
Answer: -0.3%

Question: For O=C(CSc1nnc(SCc2ccc(Cl)cc2)s1)N1CCN(C(=O)c2ccco2)CC1, which cytotoxicity is on record?
Answer: -15.2%

Question: With CCOC(=O)c1c(C)oc2c1c(C=NCc1ccccn1)c(O)c1ccccc12 as the compound, how does the cytotoxicity read?
Answer: 99.2% (active)

Question: Which cytotoxicity does the source give for CC(=O)c1ccccc1OC(=O)c1ccco1 here?
Answer: -0.8%

Question: With CCOC(=O)c1c(NC(=O)c2cccs2)sc(C)c1CC as the compound, how does the cytotoxicity read?
Answer: 2.4%

Question: For COc1cc(NS(=O)(=O)c2ccc(C)cc2)c2ncccc2c1, which cytotoxicity is on record?
Answer: 69.8% (active)

Question: For CCOC(=O)c1cnc(SC2CC(=O)N(c3ccc(OC)c(OC)c3)C2=O)nc1N (stereo not given), which cytotoxicity is on record?
Answer: -9.5%

Question: Which cytotoxicity does the source give for COc1ccc(Nc2cc(=O)n(C3CCCCC3)c(=O)[nH]2)c(OC)c1 here?
Answer: -8.6%

Question: With Cc1nn(C(C)(C)C)c(OC(=O)c2cccs2)c1S(=O)(=O)c1ccccc1 as the compound, how does the cytotoxicity read?
Answer: 64% (active)

Question: For CCOc1ccc(C2CC(=O)c3c([nH]c(C(=O)OC)c3C)C2)cc1OC (stereo not given), which cytotoxicity is on record?
Answer: 6.3%

Question: Which cytotoxicity does the source give for O=C(Nc1sc2c(c1C(=O)O)CCCC2)c1cccs1 here?
Answer: 13.8%

Question: With CCNc1nc(NC(C)C)nc(N(C#N)Cc2ccccc2)n1 as the compound, how does the cytotoxicity read?
Answer: 3%

Question: Which cytotoxicity does the source give for O=C(c1ccccc1)c1ccncc1 here?
Answer: 56.1% (active)

Question: With CCOc1ccc(-c2cc(C(=O)N3CCN(c4ccccn4)CC3)c3ccccc3n2)cc1 as the compound, how does the cytotoxicity read?
Answer: 53% (active)

Question: With CCCc1ccc(Oc2cn[nH]c2-c2ccc(O)c(C)c2O)cc1 as the compound, how does the cytotoxicity read?
Answer: 119% (active)

Question: With CC(C)(C)SCCNC(=O)COc1ccc(Cl)cc1 as the compound, how does the cytotoxicity read?
Answer: 7.6%

Question: Which cytotoxicity does the source give for CS(=O)(=O)N1CCc2cc(S(=O)(=O)N3CCN(Cc4ccc5c(c4)OCO5)CC3)ccc21 here?
Answer: 7.7%

Question: Which cytotoxicity does the source give for COc1ccc(C(C(=O)NC(C)(C)C)N(Cc2ccco2)C(=O)CCC(=O)Nc2cc(C)on2)cc1 (stereo not given) here?
Answer: -10%

Question: For CCOc1ccccc1N(CC(=O)NCc1ccc(OC)cc1)S(C)(=O)=O, which cytotoxicity is on record?
Answer: -11.2%

Question: Which cytotoxicity does the source give for O=C(CSc1nnnn1C1CCCCC1)NCCc1ccccc1 here?
Answer: 4.8%

Question: With c1ccc(Cn2ncc3c(NCc4ccco4)ncnc32)cc1 as the compound, how does the cytotoxicity read?
Answer: 8.3%

Question: With O=C(NCc1ccco1)c1cccc2ccccc12 as the compound, how does the cytotoxicity read?
Answer: -9%

Question: With COc1ccccc1NC(=O)c1ccc(-c2ccccc2F)o1 as the compound, how does the cytotoxicity read?
Answer: -9%

Question: For CN1CCN(C(=O)CSc2nc(-c3cccs3)ccc2C#N)CC1, which cytotoxicity is on record?
Answer: 15.2%

Question: Which cytotoxicity does the source give for Cc1cccc(OCC(=O)Nc2cc(C)ccc2O)c1 here?
Answer: -1.5%

Question: Which cytotoxicity does the source give for COc1cccc(C2=CC(c3ccc(N(C)C)cc3)n3ncnc3N2)c1 (stereo not given) here?
Answer: -1.1%

Question: With COCCNS(=O)(=O)c1ccc2c(c1)C(=O)c1cc(S(=O)(=O)NCCOC)ccc1-2 as the compound, how does the cytotoxicity read?
Answer: -5.8%

Question: For Cn1c(SCc2cc(=O)n3cc(Br)ccc3n2)nnc1C1COc2ccccc2O1 (stereo not given), which cytotoxicity is on record?
Answer: -2.9%

Question: Which cytotoxicity does the source give for COc1ccc(-c2cc(C(F)F)n3ncc(C(=O)NCCCN4CCCC4=O)c3n2)cc1 here?
Answer: -8.7%

Question: For COc1ccc(CCNC(=O)c2cnccn2)cc1, which cytotoxicity is on record?
Answer: -0.7%

Question: Which cytotoxicity does the source give for O=C(c1cc(-c2cccs2)on1)N1CCOCC1 here?
Answer: 2.8%

Question: For Cn1nc(-c2ccc(Cl)cc2)c2cc(C(=O)N3CCN(c4ccccn4)CC3)sc21, which cytotoxicity is on record?
Answer: -7.2%

Question: Which cytotoxicity does the source give for COc1ccc(-c2c(C)nn3c(N4CCN(Cc5ccccc5)CC4)cc(C)nc23)cc1OC here?
Answer: -4%

Question: Which cytotoxicity does the source give for Oc1ccccc1-c1nc(NCc2ccco2)c2ccccc2n1 here?
Answer: 5.3%

Question: For Cc1ccc(C(=O)Nc2nc3ccccc3n2CCN2CCCC2)cc1, which cytotoxicity is on record?
Answer: -3.5%

Question: For CCOC(=O)c1[nH]c2ccc(F)cc2c1NC(=O)C(C)N1CCc2cc(OC)c(OC)cc2C1 (stereo not given), which cytotoxicity is on record?
Answer: 53.6% (active)

Question: For CC(=O)Oc1cccc2c1C(=O)c1c(OC(C)=O)cc(C(=O)O)cc1C2=O, which cytotoxicity is on record?
Answer: 8.1%

Question: For Cc1[nH]n2c(=O)cc(C(C)(C)C)nc2c1-c1ccccc1, which cytotoxicity is on record?
Answer: 81.8% (active)

Question: For Cc1cc(NS(=O)(=O)c2ccc(NC(=O)Nc3ccccc3)cc2)no1, which cytotoxicity is on record?
Answer: -21%

Question: Which cytotoxicity does the source give for S=C(N=Nc1ccccc1)NNc1ccccc1 here?
Answer: 50.5% (active)

Question: For Cc1ccc2c(c1)c1c3n2CCN(C(=O)C2CC2)C3CCC1 (stereo not given), which cytotoxicity is on record?
Answer: -2.9%

Question: Which cytotoxicity does the source give for Nc1nc(Cl)nc2c1ncn2[C@@H]1O[C@H](CO)[C@@H](O)[C@H]1O here?
Answer: 2.5%

Question: For CCOc1ccc(N2CCCCn3c2nc2c3c(=O)[nH]c(=O)n2C)cc1, which cytotoxicity is on record?
Answer: -9%

Question: Which cytotoxicity does the source give for CCCn1c(SCC(=O)NCC2CCCO2)nc2c1c(=O)n(C)c(=O)n2C (stereo not given) here?
Answer: 2.7%

Question: Which cytotoxicity does the source give for COc1ccc(CN(C(=O)CSc2nnc(-c3ccc(F)cc3)o2)c2ccc(F)cc2)cc1 here?
Answer: -9.8%

Question: With Cn1c(=O)c(C(=O)NC2CCCCCCC2)c(O)c2ccccc21 as the compound, how does the cytotoxicity read?
Answer: 13.6%

Question: For COc1ccc(CCNc2nnc(Sc3nnnn3-c3ccccc3)s2)cc1OC, which cytotoxicity is on record?
Answer: 68.8% (active)

Question: Which cytotoxicity does the source give for CC(=O)Nc1ccc(S(=O)(=O)N2CCC(c3nc4ccccc4[nH]3)CC2)cc1 here?
Answer: 10.6%

Question: Which cytotoxicity does the source give for O=C(NCc1ccco1)c1ccc2c(c1)C(=O)c1ccccc1-2 here?
Answer: 5.3%

Question: With O=C(CSc1nc(O)cc(=O)n1-c1ccccc1)NCc1ccccc1 as the compound, how does the cytotoxicity read?
Answer: -1%

Question: For COC(=O)c1ccccc1NC(=O)Cn1c(-c2nonc2N)nc2ccccc21, which cytotoxicity is on record?
Answer: 41.3%

Question: For O=C(O)COc1ccc(Oc2ccccc2)cc1, which cytotoxicity is on record?
Answer: 10.4%

Question: With Cc1nonc1NC(=O)Nc1cccnc1 as the compound, how does the cytotoxicity read?
Answer: 5.4%

Question: Which cytotoxicity does the source give for C=CCn1sc(N)c(C(=O)OCC)c1=S here?
Answer: 9%

Question: For CCOC(=O)c1ccc(Oc2nc(NC)nc(SC)n2)cc1, which cytotoxicity is on record?
Answer: -5.1%

Question: Which cytotoxicity does the source give for Cc1sc(NC(=O)CSc2nnnn2C2CCCC2)c(C#N)c1C here?
Answer: -6.4%

Question: For O/N=C1/CCCCc2sccc21, which cytotoxicity is on record?
Answer: -23.7%

Question: For CCN1CCN(c2ncc3c(n2)CC(c2cc(OC)c(OC)c(OC)c2)CC3=O)CC1 (stereo not given), which cytotoxicity is on record?
Answer: 62.1% (active)
